# Experimental data taken from PubChem BioAssay (EPA / NIEHS).
# Results filed as inconclusive are left out. The source made the active and inactive calls. The calls were made as follows, unless noted: active = hit-call score of the fitted dose curve at least 0.9, where 1 is the maximum; inconclusive = response in the unintended direction; inactive = score below 0.9.
# What was measured:
# [1] = target: human Norepinephrine Transporter (NET), SLC6A2 (gene 6530) (UniProt P23975); experiment: NVS_TR_hNET: NovaScreen (NVS) Transporter Assay for human Norepinephrine Transporter (NET) (AID 2283377);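 as to AC50: displacement of radioligand from human NET seen as loss of scintillation signal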
# Sequence of human Norepinephrine Transporter (NET), SLC6A2 (gene 6530) (P23975 whole entry, looked up): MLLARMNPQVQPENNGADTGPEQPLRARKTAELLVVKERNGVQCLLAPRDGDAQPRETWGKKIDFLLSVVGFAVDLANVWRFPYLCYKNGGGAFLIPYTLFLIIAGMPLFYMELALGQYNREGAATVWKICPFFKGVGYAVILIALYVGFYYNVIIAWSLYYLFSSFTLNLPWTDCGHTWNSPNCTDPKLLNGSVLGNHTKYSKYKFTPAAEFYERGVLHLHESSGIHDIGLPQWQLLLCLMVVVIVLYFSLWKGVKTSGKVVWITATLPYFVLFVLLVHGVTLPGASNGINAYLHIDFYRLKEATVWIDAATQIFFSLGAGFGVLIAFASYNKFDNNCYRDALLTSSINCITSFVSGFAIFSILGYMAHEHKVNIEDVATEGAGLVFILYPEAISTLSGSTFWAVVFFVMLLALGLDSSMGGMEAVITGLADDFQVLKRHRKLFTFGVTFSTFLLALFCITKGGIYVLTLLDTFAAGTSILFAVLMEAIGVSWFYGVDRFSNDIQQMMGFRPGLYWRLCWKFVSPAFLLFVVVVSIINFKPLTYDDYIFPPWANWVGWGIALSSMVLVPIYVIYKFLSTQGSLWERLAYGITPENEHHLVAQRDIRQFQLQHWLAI
# Summary of the method: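 Cell-free radioligand binding using CHO-derived membrane protein expressing human NET, read by filter scintillation counting 1 h after dosing; loss of signal vs DMSO. Initial duplicate screen at 25 uM, actives retested in concentration series.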
# [2] = target: Estrogen receptor beta (Homo sapiens) (UniProt Q92731); experiment: OT_ER_ERbERb_1440: Odyssey Thera (OT) 24-hour HEK293T Protein-Complementation Assay for Estrogen Receptor-beta/-beta Homodimer (AID 2283380);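 also: scored as signal increase over DMSO baseline for both agonists and antagonists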
# Sequence of Estrogen receptor beta (Homo sapiens) (Q92731 whole entry, looked up, the tested form may be a part): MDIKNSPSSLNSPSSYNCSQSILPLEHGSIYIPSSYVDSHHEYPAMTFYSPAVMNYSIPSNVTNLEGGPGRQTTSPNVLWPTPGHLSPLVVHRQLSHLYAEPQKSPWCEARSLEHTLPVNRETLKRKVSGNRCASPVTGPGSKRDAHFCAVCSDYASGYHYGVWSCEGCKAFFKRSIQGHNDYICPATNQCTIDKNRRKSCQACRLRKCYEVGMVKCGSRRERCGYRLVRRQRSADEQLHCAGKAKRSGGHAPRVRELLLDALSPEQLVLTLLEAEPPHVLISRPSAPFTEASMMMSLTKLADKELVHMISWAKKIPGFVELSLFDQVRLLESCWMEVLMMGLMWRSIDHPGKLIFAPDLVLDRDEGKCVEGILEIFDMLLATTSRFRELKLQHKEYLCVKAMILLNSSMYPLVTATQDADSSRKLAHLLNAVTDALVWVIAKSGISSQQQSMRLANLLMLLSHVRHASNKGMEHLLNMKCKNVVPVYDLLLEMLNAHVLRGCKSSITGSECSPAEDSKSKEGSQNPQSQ
# Summary of the method: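 HEK293T cells stably expressing ER beta LBD (aa 310-547) homodimer fragment-complementation reporter, dosed 24 h. Cells formaldehyde-fixed, Draq5-stained; gain in nuclear (agonist) or nuclear plus cytoplasmic (antagonist) fluorescence versus DMSO read by laser scanning cytometry.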
# [3] = target: Estrogen receptor (Homo sapiens) (UniProt P03372); experiment: OT_ERa_GFPERaERE_0480: Odyssey Thera (OT) 8-hour HeLa Transcription Induction Assay for Estrogen Receptor (AID 2283381; active = hit-call score of the fitted dose curve at least 0.9, where 1 is the maximum; inactive = score below 0.9)
# Sequence of Estrogen receptor (Homo sapiens) (P03372 whole entry, looked up): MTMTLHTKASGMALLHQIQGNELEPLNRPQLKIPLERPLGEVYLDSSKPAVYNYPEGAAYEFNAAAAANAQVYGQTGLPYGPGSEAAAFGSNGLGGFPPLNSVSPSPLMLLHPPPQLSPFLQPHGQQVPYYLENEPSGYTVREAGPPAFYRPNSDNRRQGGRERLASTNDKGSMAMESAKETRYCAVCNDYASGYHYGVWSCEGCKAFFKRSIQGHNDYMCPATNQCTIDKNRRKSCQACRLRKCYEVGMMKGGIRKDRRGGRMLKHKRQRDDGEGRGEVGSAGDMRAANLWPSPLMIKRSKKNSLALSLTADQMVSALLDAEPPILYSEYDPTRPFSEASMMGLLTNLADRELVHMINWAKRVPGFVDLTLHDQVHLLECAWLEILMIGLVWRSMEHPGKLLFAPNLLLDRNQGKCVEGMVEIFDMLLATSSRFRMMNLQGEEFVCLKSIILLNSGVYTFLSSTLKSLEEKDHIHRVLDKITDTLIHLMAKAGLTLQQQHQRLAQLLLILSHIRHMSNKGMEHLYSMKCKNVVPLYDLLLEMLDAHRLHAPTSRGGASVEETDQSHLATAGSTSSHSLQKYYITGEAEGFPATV
# Summary of the method: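 Cells (HeLa) receive compound; after 8 h, reporter fluorescence is imaged and quantified by high-content analysis. Gain-of-signal relative to DMSO gives the endpoint.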
# [4] = target: Estrogen receptor (Homo sapiens) (UniProt P03372); experiment: OT_ERa_GFPERaERE_0120: Odyssey Thera (OT) 2-hour HeLa Transcription Induction Assay for Estrogen Receptor (AID 2283382)
# Summary of the method: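 Measures ESR1 pathway reporter gain-of-signal in HeLa cells after a 2-hour treatment, detected as fluorescent protein induction by microscopy, DMSO as baseline.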
# [5] = target: human Dopamine Transporter (DAT), SLC6A3 (gene 6531) (UniProt Q01959); experiment: NVS_TR_hDAT: NovaScreen (NVS) Transporter Assay for human Dopamine Transporter (DAT) (AID 2283374);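 also: activity means loss of bound radioligand signal relative to DMSO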
# Sequence of human Dopamine Transporter (DAT), SLC6A3 (gene 6531) (Q01959 whole entry, looked up): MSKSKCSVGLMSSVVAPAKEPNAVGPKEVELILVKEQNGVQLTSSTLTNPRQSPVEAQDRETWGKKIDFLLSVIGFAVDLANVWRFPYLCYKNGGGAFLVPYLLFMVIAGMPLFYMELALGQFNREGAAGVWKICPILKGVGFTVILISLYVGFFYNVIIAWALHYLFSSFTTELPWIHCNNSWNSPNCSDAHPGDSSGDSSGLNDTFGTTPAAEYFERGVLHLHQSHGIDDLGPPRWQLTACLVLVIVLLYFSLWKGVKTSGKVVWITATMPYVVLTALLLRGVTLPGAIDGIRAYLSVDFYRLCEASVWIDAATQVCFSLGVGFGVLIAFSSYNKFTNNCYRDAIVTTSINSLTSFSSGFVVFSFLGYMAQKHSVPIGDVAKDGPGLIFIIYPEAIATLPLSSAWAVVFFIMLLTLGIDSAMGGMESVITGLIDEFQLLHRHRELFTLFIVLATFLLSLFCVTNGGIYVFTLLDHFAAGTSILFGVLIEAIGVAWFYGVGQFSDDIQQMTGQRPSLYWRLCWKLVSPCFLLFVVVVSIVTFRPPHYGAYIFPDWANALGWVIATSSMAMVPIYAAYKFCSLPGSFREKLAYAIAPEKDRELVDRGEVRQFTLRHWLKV
# Summary of the method: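 Cell-free radioligand displacement binding at human DAT, 1 h after dosing, with filtration and scintillation counting. Primary screen in duplicate at 25 uM, actives then in concentration series. Loss of bound signal versus DMSO scored.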
# [6] = target: rat Serotonin Transporter (SERT), Slc6a4 (gene 25553) (UniProt P31652); experiment: NVS_TR_rSERT: NovaScreen (NVS) Transporter Assay for rat Serotonin Transporter (SERT) (AID 2283375)
# Sequence of rat Serotonin Transporter (SERT), Slc6a4 (gene 25553) (P31652 whole entry, looked up): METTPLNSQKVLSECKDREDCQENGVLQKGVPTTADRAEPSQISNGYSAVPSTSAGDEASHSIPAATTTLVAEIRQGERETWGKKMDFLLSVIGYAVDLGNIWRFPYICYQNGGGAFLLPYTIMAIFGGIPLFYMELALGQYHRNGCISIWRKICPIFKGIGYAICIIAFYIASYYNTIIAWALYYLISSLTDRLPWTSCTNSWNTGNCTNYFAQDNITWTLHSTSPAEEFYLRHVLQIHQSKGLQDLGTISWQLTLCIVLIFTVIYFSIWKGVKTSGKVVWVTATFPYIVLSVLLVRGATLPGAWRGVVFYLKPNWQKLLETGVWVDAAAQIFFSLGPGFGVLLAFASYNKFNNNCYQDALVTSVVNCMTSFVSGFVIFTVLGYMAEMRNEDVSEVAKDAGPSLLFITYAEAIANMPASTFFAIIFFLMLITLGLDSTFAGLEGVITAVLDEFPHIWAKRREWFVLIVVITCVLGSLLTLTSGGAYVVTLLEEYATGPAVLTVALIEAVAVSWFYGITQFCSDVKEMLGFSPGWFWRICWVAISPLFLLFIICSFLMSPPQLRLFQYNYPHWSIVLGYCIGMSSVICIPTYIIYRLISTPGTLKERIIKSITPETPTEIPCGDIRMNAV
# Summary of the method: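 Steps: rat forebrain membranes dosed with chemical (25 uM duplicate primary; concentration series for actives); 1 h incubation; labelled ligand bound, filtered, counted by scintillation. Activity scored as signal loss vs DMSO.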
# [7] = target: Bile acid receptor (Homo sapiens) (UniProt Q96RI1); experiment: OT_FXR_FXRSRC1_0480: Odyssey Thera (OT) 8-hour HEK293T Protein-Complementation Assay for Farnesoid X receptor/SRC-1 Co-activator (AID 2283383)
# Sequence of Bile acid receptor (Homo sapiens) (Q96RI1 whole entry, looked up, the tested form may be a part): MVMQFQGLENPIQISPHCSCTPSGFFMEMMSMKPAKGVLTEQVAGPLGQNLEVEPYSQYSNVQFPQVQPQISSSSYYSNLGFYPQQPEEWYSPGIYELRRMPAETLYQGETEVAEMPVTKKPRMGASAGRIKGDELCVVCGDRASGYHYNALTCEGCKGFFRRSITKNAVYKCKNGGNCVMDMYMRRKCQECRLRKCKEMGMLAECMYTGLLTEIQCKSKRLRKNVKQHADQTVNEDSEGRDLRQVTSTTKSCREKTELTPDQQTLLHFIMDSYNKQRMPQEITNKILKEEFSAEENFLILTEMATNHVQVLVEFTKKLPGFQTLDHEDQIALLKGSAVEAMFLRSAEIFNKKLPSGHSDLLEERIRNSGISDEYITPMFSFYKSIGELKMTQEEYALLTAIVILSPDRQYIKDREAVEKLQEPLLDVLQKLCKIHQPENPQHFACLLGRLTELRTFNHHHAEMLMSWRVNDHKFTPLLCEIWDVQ
# Summary of the method: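 Co-activator recruitment to FXR was measured in living HEK293T cells, where interaction of the two fused partners restored an active fluorescent reporter. Signal gain after 8 h treatment was referenced to DMSO.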
# [8] = target: Bile acid receptor (Homo sapiens) (UniProt Q96RI1); experiment: OT_FXR_FXRSRC1_1440: Odyssey Thera (OT) 24-hour HEK293T Protein-Complementation Assay for Farnesoid X receptor/SRC-1 Co-activator (AID 2283384)
# Summary of the method: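 Cell-based binding reporter: interaction of FXR with SRC-1 brings reporter fragments together, giving a fluorescence signal read 24 h after dosing of HEK293T cells.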
# [9] = target: Agonist Androgen Response Element (ARE), AR (gene 367) (UniProt P10275); experiment: OT_AR_ARELUC_AG_1440: Odyssey Thera (OT) 24-hour CHO-K1 Luciferase Assay for Agonist Androgen Response Element (ARE) (AID 2283379)
# Sequence of Agonist Androgen Response Element (ARE), AR (gene 367) (P10275 whole entry, looked up): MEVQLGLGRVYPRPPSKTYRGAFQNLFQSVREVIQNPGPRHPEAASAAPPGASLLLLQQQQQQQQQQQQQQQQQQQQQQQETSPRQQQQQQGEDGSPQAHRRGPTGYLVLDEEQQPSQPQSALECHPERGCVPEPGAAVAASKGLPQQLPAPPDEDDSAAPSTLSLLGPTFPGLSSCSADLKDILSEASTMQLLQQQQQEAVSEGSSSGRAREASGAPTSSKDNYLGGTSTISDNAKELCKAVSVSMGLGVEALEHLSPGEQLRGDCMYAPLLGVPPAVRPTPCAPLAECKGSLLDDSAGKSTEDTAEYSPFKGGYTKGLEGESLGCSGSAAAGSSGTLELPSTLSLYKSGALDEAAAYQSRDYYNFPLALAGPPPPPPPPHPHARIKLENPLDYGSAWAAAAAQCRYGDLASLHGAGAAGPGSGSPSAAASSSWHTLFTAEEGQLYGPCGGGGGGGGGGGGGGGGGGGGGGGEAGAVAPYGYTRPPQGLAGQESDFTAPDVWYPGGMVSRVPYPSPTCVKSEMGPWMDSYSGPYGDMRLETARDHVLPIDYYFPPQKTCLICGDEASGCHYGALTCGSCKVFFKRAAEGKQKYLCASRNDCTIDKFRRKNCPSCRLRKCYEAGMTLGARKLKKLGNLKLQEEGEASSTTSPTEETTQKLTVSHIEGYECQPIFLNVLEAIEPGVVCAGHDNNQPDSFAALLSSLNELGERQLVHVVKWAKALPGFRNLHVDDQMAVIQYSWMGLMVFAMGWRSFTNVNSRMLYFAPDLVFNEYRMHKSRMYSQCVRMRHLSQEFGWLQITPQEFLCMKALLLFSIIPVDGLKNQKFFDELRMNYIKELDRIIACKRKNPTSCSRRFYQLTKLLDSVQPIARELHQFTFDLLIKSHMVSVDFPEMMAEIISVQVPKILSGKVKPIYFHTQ
# Summary of the method: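 CHO-K1 cells carrying an ARE-driven luciferase reporter were exposed to compounds for 24 h. Luminescence was then read after adding a D-luciferin/ATP mix, and activity was scored as a gain in signal over DMSO vehicle.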
# [10] = target: mouse Estrogen Receptor alpha (Era), Esr1 (gene 13982) (UniProt P19785); experiment: NVS_NR_mERa: NovaScreen (NVS) Nuclear Receptor Binding Assay for mouse Estrogen Receptor alpha (Era) (AID 2283378);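 also: hit means loss of bound radioligand signal relative to DMSO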
# Sequence of mouse Estrogen Receptor alpha (Era), Esr1 (gene 13982) (P19785 whole entry, looked up): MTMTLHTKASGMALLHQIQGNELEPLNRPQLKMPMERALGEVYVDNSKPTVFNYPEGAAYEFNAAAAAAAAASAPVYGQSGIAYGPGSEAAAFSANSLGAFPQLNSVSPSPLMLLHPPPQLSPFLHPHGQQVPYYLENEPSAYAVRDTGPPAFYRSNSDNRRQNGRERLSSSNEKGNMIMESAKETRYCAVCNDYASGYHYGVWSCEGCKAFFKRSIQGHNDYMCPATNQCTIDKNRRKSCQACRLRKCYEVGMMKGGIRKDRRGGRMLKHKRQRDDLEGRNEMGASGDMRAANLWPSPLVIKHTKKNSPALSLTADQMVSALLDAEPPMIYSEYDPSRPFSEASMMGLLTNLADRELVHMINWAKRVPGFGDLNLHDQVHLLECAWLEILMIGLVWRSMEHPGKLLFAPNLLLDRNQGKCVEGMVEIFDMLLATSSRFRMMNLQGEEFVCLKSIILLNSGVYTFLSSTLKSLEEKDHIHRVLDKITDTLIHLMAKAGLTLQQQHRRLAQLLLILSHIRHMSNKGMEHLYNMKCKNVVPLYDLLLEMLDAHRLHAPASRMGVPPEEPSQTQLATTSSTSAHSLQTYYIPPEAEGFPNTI
# Summary of the method: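 Test chemicals competed against a specific radioligand for binding to cell-free mouse Era. Duplicate wells at 25 uM were read 18 hours later by filter-based radiodetection, with loss of signal against DMSO scored as activity.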
smiles,measurement,setting,value
COc1ccc2sc(C(=O)Nc3nnn[nH]3)c(OC(C)C)c2c1,outcome,[1],inactive
same,outcome,[2],inactive
same,outcome,[3],inactive
same,outcome,[4],inactive
O=C(OC[C@H]1O[C@@H](OC(=O)c2cc(O)c(O)c(OC(=O)c3cc(O)c(O)c(O)c3)c2)[C@H](OC(=O)c2cc(O)c(O)c(OC(=O)c3cc(O)c(O)c(O)c3)c2)[C@@H](OC(=O)c2cc(O)c(O)c(OC(=O)c3cc(O)c(O)c(O)c3)c2)[C@@H]1OC(=O)c1cc(O)c(O)c(OC(=O)c2cc(O)c(O)c(O)c2)c1)c1cc(O)c(O)c(OC(=O)c2cc(O)c(O)c(O)c2)c1,AC50,[5],2.65 µM (active)
Cc1[nH]cnc1C[C@H]1CCc2c(C)c3ccccc3n2C1=O,AC50,[5],11.6 µM (active)
same,AC50,[6],7.59 µM (active)
same,AC50,[1],7.21 µM (active)
same,outcome,[2],inactive
CCc1cc(SCc2sc(-c3ccc(C(F)(F)F)cc3)nc2CN2CCN(c3ccc(OC)cc3)CC2)ccc1OCC(=O)O,AC50,[5],13.9 µM (active)
same,AC50,[1],4.89 µM (active)
same,outcome,[2],inactive
same,outcome,[7],inactive
same,AC50,[8],12 µM (active)
CCn1nc(Cc2ccccc2)cc1C1CCN(C[C@H]2C[C@H](N(C)[C@@H](C(=O)O)C(C)C)C[C@@H]2c2cccc(F)c2)CC1,AC50,[5],9.06 µM (active)
same,AC50,[1],11 µM (active)
same,outcome,[2],inactive
same,outcome,[3],inactive
same,outcome,[4],inactive
Nc1ccc(Nc2ccccc2)cc1,AC50,[5],7.42 µM (active)
same,AC50,[1],6.87 µM (active)
same,outcome,[3],inactive
same,outcome,[4],inactive
CCC(C)(C)C(=O)O[C@H]1C[C@@H](C)C=C2C=C[C@H](C)[C@H](CC[C@@H]3C[C@@H](O)CC(=O)O3)[C@H]21,AC50,[5],25 µM (active)
same,outcome,[1],inactive
same,outcome,[2],inactive
same,outcome,[3],inactive
same,outcome,[4],inactive
O=C1CCC(N2C(=O)c3ccccc3C2=O)C(=O)N1 (stereo not given),outcome,[1],inactive
same,outcome,[2],inactive
CNCc1ccc(NC(=O)c2c[nH]c3c2C(=O)CCC3)cc1,AC50,[5],13.8 µM (active)
same,AC50,[6],25 µM (active)
same,outcome,[2],inactive
CC(C)CCCCCCCOC(=O)CCCCC(=O)OCCCCCCCC(C)C,AC50,[5],25 µM (active)
same,outcome,[1],inactive
same,outcome,[7],inactive
same,outcome,[8],inactive
O=C(O)CC(O)C(=O)O (stereo not given),AC50,[5],4.96 µM (active)
same,outcome,[2],inactive
CC(=O)OCCC(C)C,outcome,[5],inactive
same,outcome,[1],inactive
same,outcome,[2],inactive
CCOc1cccc(-n2cc(C(=O)N3CCN(c4cc(C(=O)O)c5ccccc5c4)CC3)nc2-c2ccc(C)cc2)c1,AC50,[5],8.21 µM (active)
same,AC50,[6],14.7 µM (active)
same,AC50,[1],13.7 µM (active)
same,outcome,[9],inactive
same,outcome,[2],inactive
same,AC50,[7],11.3 µM (active)
same,AC50,[8],11.3 µM (active)
CC/C(=C\C(=N/O)C(N)=O)C(C)[N+](=O)[O-] (stereo not given),outcome,[5],inactive
same,outcome,[2],inactive
same,outcome,[3],inactive
same,outcome,[4],inactive
CCCCCCc1ccc(O)cc1O,AC50,[5],10 µM (active)
same,outcome,[6],inactive
same,AC50,[1],12.8 µM (active)
same,outcome,[9],inactive
CC(C)CCO,outcome,[5],inactive
same,outcome,[2],inactive
same,outcome,[3],inactive
same,outcome,[4],inactive
Fc1ccccc1[C@@H](F)COC1CCC(Nc2ncnc3[nH]ncc23)CC1 (stereo not given in full),AC50,[6],2.48 µM (active)
same,outcome,[9],inactive
same,outcome,[2],inactive
Oc1ccc2c(c1)-c1ccccc1C2,AC50,[5],10.9 µM (active)
same,AC50,[1],9.7 µM (active)
same,outcome,[9],inactive
same,AC50,[2],11 µM (active)
same,outcome,[7],inactive
same,outcome,[8],inactive
COc1cccc(-c2ccc(/C=C\CN3CCCCCC3)cc2Cl)c1,AC50,[5],5.87 µM (active)
same,outcome,[6],inactive
same,AC50,[1],2.67 µM (active)
same,outcome,[10],inactive
same,outcome,[2],inactive
same,outcome,[3],inactive
same,outcome,[4],inactive
COCCOCCOCCOC,outcome,[6],inactive
same,outcome,[2],inactive
same,outcome,[7],inactive
same,outcome,[8],inactive
CCOC(=O)COc1ccc2c(c1)CC(NCC(O)c1cccc(Cl)c1)CC2 (stereo not given),AC50,[5],0.124 µM (active)
same,AC50,[6],4.63 µM (active)
same,AC50,[1],0.312 µM (active)
same,AC50,[3],69.3 µM (active)
same,outcome,[4],inactive
O=c1[nH]c2ccc(S(=O)CCN3CCC(Cc4ccc(F)cc4)CC3)cc2o1 (stereo not given),AC50,[5],3.16 µM (active)
same,AC50,[6],0.403 µM (active)
same,AC50,[1],2.28 µM (active)
same,outcome,[2],inactive
same,outcome,[3],inactive
same,outcome,[4],inactive
CCCN(C1CCN(C(=O)C2CCNCC2)CC1)[C@@H]1CCc2ccc(OC)cc2C1,AC50,[6],3.7 µM (active)
same,outcome,[9],inactive
same,AC50,[2],59.7 µM (active)
CCCC(=O)OCC,outcome,[5],inactive
same,outcome,[2],inactive
same,outcome,[3],inactive
same,outcome,[4],inactive
CNS(=O)(=O)c1cc(C(=O)N2CCC(CCN3C4CCC3CC(n3c(C)nc5ccccc53)C4)(c3cccc(F)c3)CC2)c(Cl)cc1F (stereo not given),AC50,[5],8.74 µM (active)
same,AC50,[6],8.93 µM (active)
same,AC50,[1],2.25 µM (active)
same,outcome,[9],inactive
same,outcome,[2],inactive
same,AC50,[7],12.6 µM (active)
same,AC50,[8],17.6 µM (active)
COCCOc1cc2cc(C(=O)NC3CCN(C(C)C)CC3)n(CC(=O)Nc3ccc(Cl)cn3)c2cn1,AC50,[1],5.89 µM (active)
same,AC50,[2],58 µM (active)
CCOC(=O)c1ccc(C2CCC(NC[C@H](O)COc3ccc(O)c(NS(C)(=O)=O)c3)CC2)cc1 (stereo not given in full),AC50,[5],0.321 µM (active)
same,AC50,[6],1.71 µM (active)
same,AC50,[1],1.01 µM (active)
same,AC50,[8],28.8 µM (active)
O=C(CCCCCCCCc1cccnc1)N1CCC(C=C(c2ccccc2)c2ccccc2)CC1,outcome,[9],inactive
same,AC50,[2],11.9 µM (active)
Nc1nc2ncc(CNc3ccc(C(=O)N[C@@H](CCC(=O)O)C(=O)O)cc3)nc2c(=O)[nH]1,outcome,[9],inactive
same,outcome,[2],inactive
CC[C@H]1CC[C@H](NCc2cc3c(cc2OC)[C@H]2C[C@H]2C(=O)N3C)[C@H](c2ccccc2)N1,AC50,[1],11.3 µM (active)
same,outcome,[2],inactive
same,outcome,[3],inactive
same,outcome,[4],inactive
